Sampled rows, rich in hits. Any-hit rate of the full collection: about 4.7%.
tim23-1 inh – tim23-1 yeast growth inhibition; 330,000 compounds, 1.3% hits; inhibition, % at 20 µM; AID 463212; S. cerevisiae tim23-1 growth, BacTiter-Glo luminescence, 24 h;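 active means growth inhibition of the mutant yeast at or above 50%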;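 further: temperature-sensitive mutant grown at 25 °C; plate controls were DMSO-treated mutant yeast for no effect and medium wells lacking yeast for full effect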
EBI2 antag – antagonists of human EBI2 receptor. EBI2 beta-arrestin recruitment, luminescence, 7a,25-OHC stimulated. P32249. 360,000 compounds, 0.81% hits. inhibition, % at 5 µM; in the data active means inhibition above about 38%;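 further: enzyme fragment complementation signal reports receptor beta-arrestin coupling in cells; 0% = agonist plus DMSO wells and 100% = wells without agonist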
Target sequence (P32249 whole entry, looked up, the tested form may be a part): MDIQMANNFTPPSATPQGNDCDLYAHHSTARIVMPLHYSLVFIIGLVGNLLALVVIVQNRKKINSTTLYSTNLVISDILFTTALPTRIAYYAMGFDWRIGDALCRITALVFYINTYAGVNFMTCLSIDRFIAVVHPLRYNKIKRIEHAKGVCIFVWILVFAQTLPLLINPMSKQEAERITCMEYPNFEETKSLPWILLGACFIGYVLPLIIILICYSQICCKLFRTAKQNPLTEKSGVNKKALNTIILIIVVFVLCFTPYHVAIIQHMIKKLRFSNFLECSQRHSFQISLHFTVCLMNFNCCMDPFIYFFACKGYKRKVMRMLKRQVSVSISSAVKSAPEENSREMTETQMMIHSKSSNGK
TIM10 inh – TIM10 yeast growth inhibition. inhibition, % at 10 µM. AID 463195. S. cerevisiae TIM10 strain growth, BacTiter-Glo luminescence, 24 h. 330,000 compounds, 1.4% hits;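 active means inhibition of 40% or more at the single tested concentration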;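 further: wild-type TIM10 isogenic control strain grown at permissive 25 °C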
tim10-1 inh – inhibits growth of tim10-1 mutant yeast; AID 463190; inhibition, % at 20 µM; 330,000 compounds, 2.2% hits; S. cerevisiae tim10-1 ts strain growth, BacTiter-Glo, 24 h;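 active means inhibition of at least 40%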;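 further: mutant grown at 25 °C; 0% = DMSO wells with yeast and 100% = wells holding no yeast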
SKKanGAS inh – inhibitors of SKKanGAS S. pyogenes growth in kanamycin (SK-promoter or general growth effect); 300,000 compounds, 1.3% hits; inhibition, % at 7.5 µM; BacTiter-Glo, 6 h; AID 1662;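 active means mean replicate score, as percent of positive control median, at least 50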;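 further: strain carries kanamycin resistance gene driven by streptokinase promoter and grows in 40 µg/ml kanamycin; loss of luminescence reflects streptokinase promoter inhibition or plain growth inhibition; 0% = median of DMSO wells and 100% = positive control at its reference dose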
PfHsp90 yeast 2 – inhibits growth of yeast expressing Plasmodium falciparum Hsp90; S. cerevisiae expressing PfHsp90, BacTiter-Glo ATP, 48 h; yeast lacking PDR1 and PDR3 efflux regulators; inhibition, % at 9.4 µM; 310,000 compounds, 0.32% hits; AID 504621;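 active means every replicate shows inhibition above about 80%, whatever the replicate mean, limit read from the data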;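 further: 0% = DMSO neutral controls and 100% = 20 µM radicicol positive controls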
tim10-1 confirm – tim10-1 yeast growth inhibition, confirmed; shares compounds with tim10-1 inh; 7,400 compounds, 56% hits; S. cerevisiae tim10-1 ts strain growth, BacTiter-Glo, 24 h; inhibition, % at 20 µM;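 active means inhibition of yeast growth at or above a set limit in either of two repeat tests at 20 µM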;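 further: tim10-1 mutant grown at permissive 25 °C to find synthetic lethal compounds; 0% = DMSO yeast wells and 100% = medium wells without yeast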
TIM10 conf – TIM10 yeast growth inhibition, confirmed; S. cerevisiae tim10 strain growth, BacTiter-Glo luminescence, 24 h; shares compounds with TIM10 inh; 4,600 compounds, 63% hits; inhibition, % at 10 µM;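 active means inhibition of yeast growth at or above a set limit in either of two replicates at 10 µM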;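 further: this counterscreen used the strain with wild-type TIM10; 0% = yeast with DMSO and 100% = medium wells lacking yeast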
tim23-1 confirm – confirmation of tim23-1 mutant yeast growth inhibitors; shares compounds with tim23-1 inh; S. cerevisiae tim23-1 growth, BacTiter-Glo luminescence, 24 h; inhibition, % at 20 µM; 4,400 compounds, 83% hits;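 active means inhibition above about 39% in either of two replicate wells at 20 µM, limit read from the data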;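 further: temperature-sensitive tim23-1 mutant grown at 25 °C; 0% = DMSO wells with yeast and 100% = medium wells without yeast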
The depositor's hits bear a star; ? = inconclusive; . = no result given.

SMILES	tim23-1 inh	EBI2 antag	TIM10 inh	tim10-1 inh	SKKanGAS inh	PfHsp90 yeast 2	tim10-1 confirm	TIM10 conf	tim23-1 confirm
CCCn1c(=O)c(C(=O)NCc2ccccn2)c(O)c2ccccc21	60*	-9	42*	41*	.	10	21	36*	57*
CCc1nnc(NC(=O)CSc2nnc(-c3ccccc3NC(=O)c3ccccc3)o2)s1	-12	-7	0	3	31	-3	.	.	.
CC(C)Oc1ccc(CN2CCC(n3nccc3NC(=O)C3CC3)CC2)cc1	3	-8	-7	-2	-4	11	.	.	.
O=C(O)CCSc1ccc([N+](=O)[O-])cc1[N+](=O)[O-]	51*	-2	7	44*	?	27	30*	.	53*
CCCSc1nnc(CNC(=O)C23CC4CC(CC(C4)C2)C3)n1Cc1ccccc1	9	0	12	8	-2	41	.	.	.
Cc1cccc(C(=O)OCN2C(=O)c3ccccc3C2=O)c1[N+](=O)[O-]	25	7	10	33	7	-2	.	.	.
Cc1ccc(S(=O)ONc2cccc(NOS(=O)c3ccc(C)cc3)c2)cc1 (configuration not stated)	.	-4	.	.	.	.	.	.	.
Cc1cccc(/C(N)=N/OC(=O)c2ccc(Br)o2)c1	67*	8	69*	43*	2	-13	47*	63*	57*
O=c1[nH]cc(CN2CCOCC2)c(=O)[nH]1	.	5	.	.	.	9	.	.	.
Fc1ccccc1/C=N/n1c(C2CCCCC2)n[nH]c1=S	65*	13	48*	43*	4	-16	35*	51*	61*
CCOC(=O)C(=CNNc1cccc(Cl)c1)C(=O)OCC	55*	-9	27	41*	-13	18	53*	.	72*
CCCCn1c(-c2csc3ccccc23)n[nH]c1=S	43	-3	11	38	.	1	.	.	.
O=Cc1ccccc1OCCCOc1cccc2cccnc12	76*	8	49*	33	0	-7	.	52*	79*
N/C(=N\OC(=O)CCC1CCCCC1)c1cccc([N+](=O)[O-])c1	54*	-2	62*	79*	6	5	79*	49*	77*
CCCOc1ccc(N)cc1N	56*	1	22	50*	10	-20	19	.	36
O=C(c1ccc2c(c1)OCCO2)C1CCN(S(=O)(=O)c2ccc(F)cc2)CC1	57*	1	50*	43*	.	-6	42*	40*	47*
COc1ccc(/C(N)=N/OC(=O)CN(C)S(=O)(=O)c2ccc(C)cc2)cc1	.	9	.	.	.	-5	.	.	.
COc1ccc(NC(=O)CSc2nccn2Cc2ccco2)cc1	25	5	18	10	14	2	.	.	.
COc1ccc(CC(=O)NC(=S)Nc2cccc(C)c2)cc1	62*	0	47*	46*	-9	-3	29*	36*	46*
O=C1Nc2ccc(Cl)cc2/C1=C/C1CC=CCC1 (configuration not stated)	64*	40	59*	78*	-5	31	87*	19	65*
COc1cccc(CNC(=O)COC(=O)c2nc(Cl)c(Cl)c(Cl)c2Cl)c1	60*	-9	37	56*	.	-9	46*	.	57*
O=C1c2ccccc2C(c2nnnn2Cc2ccccc2)N1Cc1ccco1 (configuration not stated)	.	-5	.	.	.	.	.	.	.
O=C(/C=C/c1cccs1)NC(=S)NNC(=O)c1ccccc1O	64*	-5	42*	44*	79*	28	24	42*	66*
